The entries come from a sample that favours hits as a whole.
Pf Dd2 growth: blocks in vitro growth of P. falciparum Dd2 | actives 4.3% (n = 120,000) | P. falciparum Dd2 growth, SYBR Green, 72 h | Potency, µM (doses to about 28.9 µM), for the others: at the top dose activity, negative = inhibition, most hits filed as inhibitors; active = well fitted inhibition curve with a large enough effect;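 also: plate controls were DMSO vehicle for no effect and reference drug for full effect; nearly all actives have a fitted effect of over 65% in size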
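Readout: SYBR Green fluorescence, 485 nm excitation, 535 nm emission, after ~16 h lysis at 37C. Before that, Dd2-infected red cells (2.5% hematocrit) grew 72 h with compound, 29 uM top final concentration.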
* hit, by the source's call; i = inactive; [ ] = another dose, or the depositor's remark. Potency is read from the fitted curve at half-maximal effect.

SMILES | Pf Dd2 growth
CCOc1ccc(NC(=O)c2ccc(F)c(S(=O)(=O)N(CC)Cc3ccccc3)c2)cc1 | 13%
O=S(=O)(c1ccccc1)N(C1CC1)C1CCN(c2ncncn2)CC1 | -18%
O=C(CSc1nc(=O)[nH]c2c1CCCC2)NCc1ccccc1 | 25%
O=C(NC1CCCC1)N1CCN(c2nc3ncccc3o2)CC1 | -20%[44.1 µM]
CS(=O)(=O)c1ccc(CC(=O)N2CCc3n[nH]c(=O)n3CC2)cc1 | 43%
CCCN1C(=O)c2[nH]nc(-c3ccccc3O)c2C1c1ccc(OCc2ccccc2)c(OCC)c1 (configuration not stated) | 11µM*
O=C1CSC2(C(=O)N(Cc3cccc(F)c3)c3ccccc32)N1c1cccc(C(F)(F)F)c1 (configuration not stated) | -9%
COC[C@@H]1CN(Cc2cc(F)ccc2F)C[C@H]1C(=O)NC1CC1 | -11%
Cn1cc(NC(=O)CN2CCC(N3CCCC(C(=O)N4CCCC4)C3)CC2)cn1 (configuration not stated) | -10%
Cc1ccc(/C=C/c2onc(C)c2S(=O)(=O)N2CCC(C(=O)N3CCN(c4ccccc4F)CC3)CC2)cc1 | 6.3µM*
Cc1cc(=O)n(CC(=O)Nc2ccc(Cl)cc2)c(N2CCC(C)CC2)n1 | 11µM*
COC(=O)c1ccc2c(c1)N(Cc1cc(C)ccc1C)C(=O)c1ccccc1S2 | i
O=C(CC1C(=O)NCCN1Cc1cccc(Oc2ccccc2)c1)NCc1ccoc1 (configuration not stated) | 1%
CCN(CC)S(=O)(=O)c1ccc2c(c1)N(CC(=O)Nc1ccc(F)cc1)C(=O)CO2 | 19%
COCC1CN(C)CC12CCN(S(=O)(=O)c1cccs1)CC2 (configuration not stated) | 3.5µM*
COc1ccc2nc(CO[C@H]3CN(Cc4cccc(OC)n4)C[C@H]3F)[nH]c2c1 | -2%[44.1 µM]
COc1ccc(Cn2c(C(=O)O)c(CNC3CCCCC3)c3ccc(C)cc32)cc1 | -18%
CC(=O)Nc1ccc(CN2CCC3(COc4ncccc4[S+](=O)([O-])N3)C2)cc1 (configuration not stated) | 2%
CC(C)c1csc(CN2CC[C@@H](c3ccc4c(c3)OCO4)[C@H](O)C2)n1 | -14%
Cc1ccc2c(c1)-c1c(c(C(=O)N3CCN(c4cc(Cl)ccc4C)CC3)nn1C)CS2 | 10µM*
C=CCn1cc(CN2CCOC(Cc3cccc(OC)c3)C2)c(C)n1 (configuration not stated) | -24%
CN1C(=O)CC[C@]2(C(=O)NCc3ccc(F)c(Cl)c3)CCCC[C@@H]12 | 14%
CCOC(=O)C1(Cc2ccccc2F)CCCN(C(=O)c2cccc(-n3cccn3)c2)C1 (configuration not stated) | i
COc1ccc(C(=O)NC2CCN(c3cc(-c4ccc(Cl)cc4)[nH]n3)C2)c(OC)c1 (configuration not stated) | 5µM*
CC(=O)Nc1ccc(CC(=O)N2CCc3c(nc4cc(-c5ccccc5)[nH]n4c3=O)C2)cc1 | -8%
SMILES | Pf Dd2 growth
COCC(=O)NC[C@H]1O[C@@H](CC(=O)N(C)Cc2ccccc2)[C@H](O)[C@@H]1O | 10%[44.1 µM]
O=C(CSC1=Nc2ccccc2C2=NC(CC(=O)NC3CCCCC3)C(=O)N12)Nc1ccc(F)cc1 (configuration not stated) | 56%
CCc1nc2c(c(-c3ccc(Cl)cc3)n1)CCN(Cc1ccnn1C)CC2 | i
O=C(O)CCC(=O)N1CCCC2(Cc3ccccc3N(C(=O)C3CCCC3)C2)C1 (configuration not stated) | 6%
Cc1ccc(NC(=O)N2CCC(OC3CCN(S(C)(=O)=O)CC3)CC2)cc1C | i
CC[C@@]1(O)CCN(C(=O)CCc2nc(-c3ccco3)no2)C[C@H]1O | -1%
CC(=O)Nc1cccc(C(=O)NCCn2ccn3nc(-c4ccc(C)cc4C)cc3c2=O)c1 | 5.6µM*
CCn1nc(CC(C)C)cc1C(=O)N(C)Cc1cccc(-n2cccn2)c1 | -15%
CCc1noc(-c2cn(C3CCN(C(=O)c4ccc(C)cc4C)C3)nn2)n1 (configuration not stated) | 128%
O=C(NC(C(=O)NCc1ccco1)C1CCN(C(=O)C2CC2)CC1)c1ccccc1 (configuration not stated) | 10%
O=C(Cn1cccc1-c1nc(-c2ccc(F)cc2)no1)Nc1ccc(F)c(F)c1 | i
COc1ccc(-c2nc3sc(CCNC(=O)c4ccc(Br)o4)c(C)n3n2)cc1 | 8.9µM*
COCc1nc(C2CCCN(C(=O)c3ccccc3OC)C2)no1 (configuration not stated) | 26%
COC[C@@H]1CNC[C@H]1c1nc(C2CC2)no1 | -5%
Cc1c(Cl)cccc1-n1ncc(C(=O)N2CCN(c3ncccn3)CC2)c1C1CCN(C(=O)OC(C)(C)C)CC1 | i
Cc1cccc(CC(=O)N2CCC(Nc3cccn4ncnc34)CC2)c1 | 11µM*
CC[C@@]1(O)CCN(CC(=O)NCc2cc(C(=O)O)ccc2C)C[C@H]1O | 7%
O=C(Cc1ccccc1F)N1CCC2(CCCCO2)CC1 | 9%
Cc1ccc(C(=O)N2CCc3sc(C(=O)NC(C)c4ccccc4)cc3C2)cc1 (configuration not stated) | 7.1µM*
O=C(Cn1ccn2nc(-c3ccc(F)cc3)c(CO)c2c1=O)N1CCN(c2ccccc2F)CC1 | i
Cc1ccc(C(=O)Nc2cccc3cccnc23)cc1Cl | 4%
CC(C)(C)c1cnc([C@@H]2COCCN2Cc2ccccc2O)[nH]1 | 2µM*
CCOc1ccc(NC(=O)c2c(NCc3cccnc3)sc3c2CCCC3)cc1 | 13µM*
CC(C)CCC(=O)N1CCC2(CC1)Nc1ccccc1NC2=O | -15%
COc1ccc(N2CCN(CC(O)COc3ccccc3C(C)(C)C)CC2)cc1 (configuration not stated) | 10%
SMILES | Pf Dd2 growth
O=C(Cc1ccc(N(Cc2ccc(F)cc2)C(=O)c2ccco2)cc1)N1CCOCC1 | i
O=C(NCc1ccncc1)C1CN(Cc2cccc(Br)c2)CC12CCOCC2 (configuration not stated) | 3.5µM*
Cc1noc(C)c1C(=O)NC1CCCc2c1[nH]c1c(Cl)cccc21 (configuration not stated) | -8%
OCCC1CN(Cc2cccn2-c2ccccn2)CCN1Cc1cccs1 (configuration not stated) | -25%
COc1ncccc1-c1nccn2c(C3CN(Cc4c[nH]c5ccccc45)C3)ncc12 | 3.5µM*
CS(=O)(=O)N1CCN(C(=O)N2CCOCC2)[C@@H](C(=O)N[C@@H](CC2CCCCC2)C(N)=O)C1 | -5%
Cc1cccc(C(=O)N2CCC3(CC2)OCC(C(=O)NCC(C)C)N3C(=O)c2cccc(C)c2)c1 (configuration not stated) | i
CCN(CC)S(=O)(=O)c1ccc(C(=O)NCCSc2c(-c3ccccc3)[nH]c3ccccc23)cc1 | 11µM*
CC(C)CNC(=O)C1CCN(C(=O)N2CC3CC(C2)[C@H]2CCCC(=O)N2C3)CC1 (some centres not stated) | -25%
CN(C)c1ccc2ncc(Nc3cccc(C(F)(F)F)c3)n2n1 | i
Cc1cccc(S(=O)(=O)N2C[C@@H](F)C[C@H]2C(=O)N2CCc3ccccc3C2)c1 | 13%
O=C(Cn1nc2c(cc1=O)CCCC2)NCc1ccccn1 | 6%
CC(C)CC(=O)N1CCN(C(=O)N2CC3CC(C2)[C@H]2CCCC(=O)N2C3)CC1 (some centres not stated) | 11%
CN1C(=O)CCC2(CNC(=O)CC3CCCC3)CCCC=C12 (configuration not stated) | -3%
CN(Cc1ccc(F)cc1)c1ccc2ncc(Nc3ccc4c(c3)OCO4)n2n1 | -16%[44.1 µM]
O=C(NCC(F)(F)F)C1CCCN(c2nc3ncccc3o2)C1 (configuration not stated) | -4%[44.1 µM]
O=C(Nc1ccc2ncnc(N3CCCCC3)c2c1)c1ccccc1Br | i
COc1ccc(-c2c(C)c3cc(OC(=O)N4CCOCC4)ccc3oc2=O)cc1OC | i

Compound activity: PubChem, National Center for Advancing Translational Sciences (NCATS)
